Test results as given in article PMC7862700, “An all-to-all approach to the identification of sequence-specific readers for epigenetic DNA modifications on cytosine”.

What was measured:
Assay in all cases: DAPPL (digital affinity profiling via proximity ligation, sequencing); 10 mM Tris-HCl pH 7.5, 50 mM NaCl, 1 mM DTT, 4% glycerol, room temperature, 30 min; GST-TFs on glutathione beads, 16-mer random dsDNA library, 0.1% formaldehyde crosslink after washing; high values mean tight binding
Conditions in all cases: protein: recombinant; tags: N-terminal GST; dsDNA, one strand shown
[1] = target: T1, ELK1 (Homo sapiens, UniProt P19419 1-428)
T1 sequence: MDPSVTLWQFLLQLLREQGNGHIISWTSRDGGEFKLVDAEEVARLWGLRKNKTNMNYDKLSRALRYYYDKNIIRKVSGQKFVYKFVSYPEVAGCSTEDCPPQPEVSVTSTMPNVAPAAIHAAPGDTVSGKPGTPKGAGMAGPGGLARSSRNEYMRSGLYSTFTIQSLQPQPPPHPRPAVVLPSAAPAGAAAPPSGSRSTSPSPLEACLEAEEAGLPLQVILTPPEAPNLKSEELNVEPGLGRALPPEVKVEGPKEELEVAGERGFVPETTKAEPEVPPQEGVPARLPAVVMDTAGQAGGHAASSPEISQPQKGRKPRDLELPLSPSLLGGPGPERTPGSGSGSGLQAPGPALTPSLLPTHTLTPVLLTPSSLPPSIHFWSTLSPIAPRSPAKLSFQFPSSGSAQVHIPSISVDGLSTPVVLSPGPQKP
Procedure, shortened: (§1)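 Yeast served to express human transcription factors as GST fusions, which were then captured on glutathione beads and labelled with DNA barcodes. Pooled with a tag-only sample, they were incubated with 200 nmole of a 16-mer random double-stranded DNA library for 30 min at room temperature in Tris/NaCl/DTT/glycerol buffer, washed, crosslinked with 0.1% formaldehyde, ligated by proximity, amplified by PCR and sequenced. Dividing each hexamer's read frequency for a factor by its frequency for the tag-only sample gives the binding signal.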

[2] = target: T2, GABPA (Homo sapiens, UniProt Q06546 1-454)
T2 sequence: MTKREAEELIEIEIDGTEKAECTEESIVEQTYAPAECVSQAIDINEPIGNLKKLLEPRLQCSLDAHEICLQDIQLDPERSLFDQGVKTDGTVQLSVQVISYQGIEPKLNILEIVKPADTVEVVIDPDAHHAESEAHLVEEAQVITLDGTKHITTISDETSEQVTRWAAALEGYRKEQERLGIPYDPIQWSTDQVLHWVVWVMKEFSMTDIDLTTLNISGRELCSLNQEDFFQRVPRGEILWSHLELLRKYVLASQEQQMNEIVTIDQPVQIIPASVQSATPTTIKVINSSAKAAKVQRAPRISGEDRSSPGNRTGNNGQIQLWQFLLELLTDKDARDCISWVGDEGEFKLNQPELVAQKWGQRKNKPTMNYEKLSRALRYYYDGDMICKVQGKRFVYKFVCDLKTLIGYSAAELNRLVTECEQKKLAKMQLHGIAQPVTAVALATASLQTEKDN
Procedure, shortened: as §1

[3] = target: T3, ERG (Homo sapiens, UniProt P11308 1-479)
T3 sequence: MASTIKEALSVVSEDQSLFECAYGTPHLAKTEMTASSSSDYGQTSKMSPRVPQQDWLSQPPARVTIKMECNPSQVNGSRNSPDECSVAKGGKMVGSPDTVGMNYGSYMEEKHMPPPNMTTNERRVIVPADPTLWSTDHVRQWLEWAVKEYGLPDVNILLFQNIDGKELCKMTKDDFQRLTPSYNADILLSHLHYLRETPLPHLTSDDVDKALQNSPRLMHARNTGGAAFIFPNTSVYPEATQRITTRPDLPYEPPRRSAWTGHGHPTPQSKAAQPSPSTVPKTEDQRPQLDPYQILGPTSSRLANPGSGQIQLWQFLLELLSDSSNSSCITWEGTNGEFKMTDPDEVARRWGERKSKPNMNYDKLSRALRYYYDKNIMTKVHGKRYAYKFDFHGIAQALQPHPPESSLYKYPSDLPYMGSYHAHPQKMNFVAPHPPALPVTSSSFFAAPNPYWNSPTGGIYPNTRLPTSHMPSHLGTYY
Procedure, shortened: as §1

[4] = target: ELF1 (Homo sapiens, UniProt P32519 1-619)
Procedure, shortened: as §1

[5] = target: T4, EHF (Homo sapiens, UniProt Q9NZC4 1-300)
T4 sequence: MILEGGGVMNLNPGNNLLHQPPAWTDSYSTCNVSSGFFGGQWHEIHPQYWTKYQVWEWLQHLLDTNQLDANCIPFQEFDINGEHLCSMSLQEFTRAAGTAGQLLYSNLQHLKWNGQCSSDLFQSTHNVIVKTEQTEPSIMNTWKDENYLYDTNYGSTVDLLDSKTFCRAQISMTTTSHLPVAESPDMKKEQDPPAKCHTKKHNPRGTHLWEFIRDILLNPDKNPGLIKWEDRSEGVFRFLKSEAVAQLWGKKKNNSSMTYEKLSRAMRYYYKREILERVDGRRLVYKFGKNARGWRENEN
Procedure, shortened: as §1

[6] = target: SPI1 (Homo sapiens, UniProt P17947 1-270)
Procedure, shortened: as §1

[7] = target: T5, ELK3 (Homo sapiens, UniProt P41970 1-407)
T5 sequence: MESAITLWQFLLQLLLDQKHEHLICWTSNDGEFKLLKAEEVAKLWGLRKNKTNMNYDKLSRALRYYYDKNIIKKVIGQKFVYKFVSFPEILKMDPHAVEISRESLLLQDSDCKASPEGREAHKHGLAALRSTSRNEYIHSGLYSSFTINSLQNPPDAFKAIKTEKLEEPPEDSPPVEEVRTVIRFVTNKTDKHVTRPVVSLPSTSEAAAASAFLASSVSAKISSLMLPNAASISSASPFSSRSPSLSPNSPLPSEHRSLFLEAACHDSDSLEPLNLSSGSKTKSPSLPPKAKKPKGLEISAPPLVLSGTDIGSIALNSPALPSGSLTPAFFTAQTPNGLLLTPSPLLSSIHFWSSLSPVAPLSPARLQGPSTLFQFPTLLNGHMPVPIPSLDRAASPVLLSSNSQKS
Procedure, shortened: as §1

[8] = target: T6, SPIC (Homo sapiens, UniProt Q8N5J4 1-248)
T6 sequence: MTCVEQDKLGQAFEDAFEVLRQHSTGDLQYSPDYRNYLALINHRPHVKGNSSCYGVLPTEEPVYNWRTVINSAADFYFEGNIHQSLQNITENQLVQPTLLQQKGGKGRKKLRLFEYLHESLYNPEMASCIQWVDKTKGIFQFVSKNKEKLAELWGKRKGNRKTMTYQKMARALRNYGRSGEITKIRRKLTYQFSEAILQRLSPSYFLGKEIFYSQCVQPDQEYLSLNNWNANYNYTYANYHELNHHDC
Procedure, shortened: as §1

[9] = target: ELF4 (Homo sapiens, UniProt Q99607 1-663)
Procedure, shortened: as §1

[10] = target: T7, ELK4 (Homo sapiens, UniProt P28324-2 1-405)
T7 sequence: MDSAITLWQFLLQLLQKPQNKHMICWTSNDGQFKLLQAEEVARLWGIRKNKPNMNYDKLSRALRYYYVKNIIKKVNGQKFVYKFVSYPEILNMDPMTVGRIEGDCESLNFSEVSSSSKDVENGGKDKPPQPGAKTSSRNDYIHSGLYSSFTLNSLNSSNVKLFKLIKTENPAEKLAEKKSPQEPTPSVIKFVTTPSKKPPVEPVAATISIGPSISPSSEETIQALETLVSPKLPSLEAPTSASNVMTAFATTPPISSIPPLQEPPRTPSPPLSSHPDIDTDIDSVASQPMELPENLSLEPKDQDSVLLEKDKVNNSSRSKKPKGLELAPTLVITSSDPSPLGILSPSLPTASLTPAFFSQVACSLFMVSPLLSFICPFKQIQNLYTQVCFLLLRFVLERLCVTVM
Procedure, shortened: as §1

[11] = target: T8, ETV2 (Homo sapiens, UniProt O00321 1-342)
T8 sequence: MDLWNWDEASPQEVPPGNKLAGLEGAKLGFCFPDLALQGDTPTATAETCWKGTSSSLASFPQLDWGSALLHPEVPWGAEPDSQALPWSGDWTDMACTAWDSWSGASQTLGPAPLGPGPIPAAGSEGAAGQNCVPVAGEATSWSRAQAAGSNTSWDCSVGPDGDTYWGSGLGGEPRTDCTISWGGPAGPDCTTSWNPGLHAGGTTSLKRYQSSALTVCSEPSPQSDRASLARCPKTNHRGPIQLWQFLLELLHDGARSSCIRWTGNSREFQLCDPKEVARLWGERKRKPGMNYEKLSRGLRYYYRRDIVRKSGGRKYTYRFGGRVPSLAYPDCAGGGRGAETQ
Procedure, shortened: as §1

[12] = target: T9, ELF3 (Homo sapiens, UniProt P78545 1-371)
T9 sequence: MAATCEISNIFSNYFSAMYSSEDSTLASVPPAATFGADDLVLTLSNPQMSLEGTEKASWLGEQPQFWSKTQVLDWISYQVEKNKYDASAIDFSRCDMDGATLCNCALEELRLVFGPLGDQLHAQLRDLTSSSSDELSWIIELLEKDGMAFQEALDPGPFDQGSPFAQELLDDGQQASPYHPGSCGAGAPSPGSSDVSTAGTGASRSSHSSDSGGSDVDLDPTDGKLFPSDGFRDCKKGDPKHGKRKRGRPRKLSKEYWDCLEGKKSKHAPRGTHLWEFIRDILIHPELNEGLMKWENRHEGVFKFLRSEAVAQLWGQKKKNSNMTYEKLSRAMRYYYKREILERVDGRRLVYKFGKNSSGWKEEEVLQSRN
Procedure, shortened: as §1

[13] = target: ETV1 (Homo sapiens, UniProt P50549 1-477)
Procedure, shortened: as §1

[14] = target: T10, ERF (Homo sapiens, UniProt P50548 1-548)
T10 sequence: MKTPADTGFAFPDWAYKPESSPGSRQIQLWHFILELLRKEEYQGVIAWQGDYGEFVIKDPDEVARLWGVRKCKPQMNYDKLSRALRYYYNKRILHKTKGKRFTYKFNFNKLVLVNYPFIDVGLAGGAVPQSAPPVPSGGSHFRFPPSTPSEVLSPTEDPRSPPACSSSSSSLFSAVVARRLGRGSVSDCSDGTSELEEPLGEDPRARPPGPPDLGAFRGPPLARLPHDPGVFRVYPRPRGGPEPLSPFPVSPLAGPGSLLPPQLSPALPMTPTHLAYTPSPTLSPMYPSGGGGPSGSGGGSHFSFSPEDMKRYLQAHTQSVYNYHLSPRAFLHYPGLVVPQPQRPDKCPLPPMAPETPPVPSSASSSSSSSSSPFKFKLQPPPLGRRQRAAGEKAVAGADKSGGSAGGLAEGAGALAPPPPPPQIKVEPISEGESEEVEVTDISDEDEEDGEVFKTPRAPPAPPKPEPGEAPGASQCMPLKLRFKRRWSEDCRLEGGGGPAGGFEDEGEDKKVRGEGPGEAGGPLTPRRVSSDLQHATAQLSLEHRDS
Procedure, shortened: as §1

[15] = target: T11, ETV3L (Homo sapiens, UniProt Q6ZN32 1-361)
T11 sequence: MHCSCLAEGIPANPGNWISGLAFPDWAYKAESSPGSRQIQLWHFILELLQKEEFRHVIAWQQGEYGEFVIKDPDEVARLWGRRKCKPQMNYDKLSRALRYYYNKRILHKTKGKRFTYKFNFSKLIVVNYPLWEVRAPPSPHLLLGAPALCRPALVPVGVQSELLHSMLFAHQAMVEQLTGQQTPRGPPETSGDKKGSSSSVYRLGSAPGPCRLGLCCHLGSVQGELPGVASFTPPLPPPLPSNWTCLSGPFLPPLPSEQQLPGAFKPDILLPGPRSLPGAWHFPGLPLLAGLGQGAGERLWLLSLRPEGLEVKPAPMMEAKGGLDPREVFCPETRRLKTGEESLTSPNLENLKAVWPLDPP
Procedure, shortened: as §1

[16] = target: T12, ETV7 (Homo sapiens, UniProt Q9Y603 1-341)
T12 sequence: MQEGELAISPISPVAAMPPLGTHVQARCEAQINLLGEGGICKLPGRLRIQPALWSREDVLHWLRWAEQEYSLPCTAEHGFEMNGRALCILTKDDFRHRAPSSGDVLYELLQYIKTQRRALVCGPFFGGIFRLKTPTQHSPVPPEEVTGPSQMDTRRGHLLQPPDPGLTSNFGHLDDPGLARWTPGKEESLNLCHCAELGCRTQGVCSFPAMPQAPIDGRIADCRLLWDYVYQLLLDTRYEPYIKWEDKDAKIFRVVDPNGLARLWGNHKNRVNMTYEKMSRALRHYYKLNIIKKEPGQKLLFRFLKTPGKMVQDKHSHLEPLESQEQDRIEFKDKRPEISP
Procedure, shortened: as §1

[17] = target: T13, ETV3 (Homo sapiens, UniProt P41162-2 1-143)
T13 sequence: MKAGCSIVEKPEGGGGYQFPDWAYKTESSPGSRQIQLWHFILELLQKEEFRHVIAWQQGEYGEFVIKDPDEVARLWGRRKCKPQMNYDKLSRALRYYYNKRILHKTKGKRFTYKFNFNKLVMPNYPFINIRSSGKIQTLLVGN
Procedure, shortened: as §1

[18] = target: ETV6 (Homo sapiens, UniProt P41212 1-452)
Procedure, shortened: as §1

Chain of ELF4 (Q99607 whole entry): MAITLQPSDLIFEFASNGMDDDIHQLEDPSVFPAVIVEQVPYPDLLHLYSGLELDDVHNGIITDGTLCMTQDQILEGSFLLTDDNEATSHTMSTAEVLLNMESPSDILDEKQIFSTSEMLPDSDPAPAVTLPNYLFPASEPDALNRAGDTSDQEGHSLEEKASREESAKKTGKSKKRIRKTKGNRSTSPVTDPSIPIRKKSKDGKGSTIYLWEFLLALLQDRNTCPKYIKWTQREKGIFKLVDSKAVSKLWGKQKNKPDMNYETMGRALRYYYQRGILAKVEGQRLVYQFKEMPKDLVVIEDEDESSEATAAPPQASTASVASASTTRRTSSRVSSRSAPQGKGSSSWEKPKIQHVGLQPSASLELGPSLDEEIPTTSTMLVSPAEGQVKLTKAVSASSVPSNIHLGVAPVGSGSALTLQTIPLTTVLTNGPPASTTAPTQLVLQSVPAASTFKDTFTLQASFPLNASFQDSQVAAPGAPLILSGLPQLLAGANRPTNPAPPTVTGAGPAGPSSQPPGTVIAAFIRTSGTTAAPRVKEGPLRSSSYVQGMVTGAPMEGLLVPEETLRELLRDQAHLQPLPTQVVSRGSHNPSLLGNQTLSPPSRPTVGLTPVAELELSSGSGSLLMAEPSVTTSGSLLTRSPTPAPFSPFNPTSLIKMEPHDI
Chain of ELF1 (P32519 whole entry): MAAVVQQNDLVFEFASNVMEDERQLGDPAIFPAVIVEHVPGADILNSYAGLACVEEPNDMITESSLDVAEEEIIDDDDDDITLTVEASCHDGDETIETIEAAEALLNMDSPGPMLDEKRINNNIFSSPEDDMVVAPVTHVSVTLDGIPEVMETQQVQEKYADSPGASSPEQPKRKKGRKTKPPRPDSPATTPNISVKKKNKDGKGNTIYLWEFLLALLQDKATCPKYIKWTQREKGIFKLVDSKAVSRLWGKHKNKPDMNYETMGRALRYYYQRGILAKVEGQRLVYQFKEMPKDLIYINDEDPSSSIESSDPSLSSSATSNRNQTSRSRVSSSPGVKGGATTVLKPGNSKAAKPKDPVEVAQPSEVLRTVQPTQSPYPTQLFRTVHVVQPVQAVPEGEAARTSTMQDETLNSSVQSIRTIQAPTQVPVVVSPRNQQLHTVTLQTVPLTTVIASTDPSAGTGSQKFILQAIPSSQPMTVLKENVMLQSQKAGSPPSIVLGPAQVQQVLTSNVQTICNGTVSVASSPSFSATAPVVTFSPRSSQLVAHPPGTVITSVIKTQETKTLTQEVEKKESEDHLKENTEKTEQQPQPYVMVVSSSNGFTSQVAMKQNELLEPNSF
Chain of ETV6 (P41212 whole entry): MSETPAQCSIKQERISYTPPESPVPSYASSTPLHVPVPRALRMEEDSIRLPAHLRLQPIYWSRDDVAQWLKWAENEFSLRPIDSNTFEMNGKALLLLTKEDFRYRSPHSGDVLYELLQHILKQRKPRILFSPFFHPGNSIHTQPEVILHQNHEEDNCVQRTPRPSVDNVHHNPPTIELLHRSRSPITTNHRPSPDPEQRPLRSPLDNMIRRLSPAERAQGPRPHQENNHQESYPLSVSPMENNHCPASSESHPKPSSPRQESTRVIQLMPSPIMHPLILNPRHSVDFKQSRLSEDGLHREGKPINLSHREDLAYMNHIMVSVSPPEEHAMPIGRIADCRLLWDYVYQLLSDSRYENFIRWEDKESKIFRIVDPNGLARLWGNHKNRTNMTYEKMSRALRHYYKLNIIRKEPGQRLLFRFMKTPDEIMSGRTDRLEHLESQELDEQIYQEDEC
Chain of ETV1 (P50549 whole entry): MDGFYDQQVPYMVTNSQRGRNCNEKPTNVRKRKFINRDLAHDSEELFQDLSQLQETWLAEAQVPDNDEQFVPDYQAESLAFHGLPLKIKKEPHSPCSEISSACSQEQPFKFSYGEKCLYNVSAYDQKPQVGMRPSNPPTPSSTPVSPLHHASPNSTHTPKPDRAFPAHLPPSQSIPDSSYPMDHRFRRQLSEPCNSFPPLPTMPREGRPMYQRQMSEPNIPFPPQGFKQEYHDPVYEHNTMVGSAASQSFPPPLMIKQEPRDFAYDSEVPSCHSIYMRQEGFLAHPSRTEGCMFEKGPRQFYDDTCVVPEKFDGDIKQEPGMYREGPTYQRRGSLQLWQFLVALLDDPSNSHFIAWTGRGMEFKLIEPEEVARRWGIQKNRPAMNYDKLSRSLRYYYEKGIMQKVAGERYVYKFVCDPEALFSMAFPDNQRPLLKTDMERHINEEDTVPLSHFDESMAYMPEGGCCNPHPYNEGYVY

Sequence: GTGCAT
- binding signal [1]: 1.05 fold enrichment (6-mer frequency, TF over GST control)
- binding signal [2]: 1.1 fold enrichment (6-mer frequency, TF over GST control)
- binding signal [3]: 1.06 fold enrichment (6-mer frequency, TF over GST control)
- binding signal [4]: 1.01 fold enrichment (6-mer frequency, TF over GST control)
- binding signal [5]: 1.07 fold enrichment (6-mer frequency, TF over GST control)
- binding signal [6]: 1.15 fold enrichment (6-mer frequency, TF over GST control)
- binding signal [7]: 1.16 fold enrichment (6-mer frequency, TF over GST control)
- binding signal [8]: 1.28 fold enrichment (6-mer frequency, TF over GST control)
- binding signal [9]: 1.08 fold enrichment (6-mer frequency, TF over GST control)
- binding signal [10]: 1.08 fold enrichment (6-mer frequency, TF over GST control)
- binding signal [11]: 1.02 fold enrichment (6-mer frequency, TF over GST control)
- binding signal [12]: 1.03 fold enrichment (6-mer frequency, TF over GST control)
- binding signal [13]: 1.05 fold enrichment (6-mer frequency, TF over GST control)
- binding signal [14]: 1.18 fold enrichment (6-mer frequency, TF over GST control)
- binding signal [15]: 1.04 fold enrichment (6-mer frequency, TF over GST control)
- binding signal [16]: 1.12 fold enrichment (6-mer frequency, TF over GST control)
- binding signal [17]: 1 fold enrichment (6-mer frequency, TF over GST control)
- binding signal [18]: 1.14 fold enrichment (6-mer frequency, TF over GST control)
